Results taken from PubChem BioAssay AID1159580 (chemical genetic matrix, 2015).
Screen size: about 5,500 compounds; about 2,000 (36%) were called active. Not shown: some 18% with an inconclusive outcome. The list shows a part of the results. Unmarked numbers belong to inactive results. Cut-off read from the data, not from the text of the source: active = normalized growth mostly below about 0.91 (no sharp cut-off); inconclusive = no clear call, values can overlap the other calls; inactive = mostly above about 0.92.

Test: chemical genetic growth profiling, strain panel (AID 1159580);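 note: tested at 20 µM; growth read once vehicle control cultures reached saturation at 30 °C; 1 = growth at the plate median or of vehicle wells; lower values mean less growth of the strain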
Settings: S. cerevisiae deletion strains, growth OD
[1] = locus YBR021W, strain FUR4, hits give low values
[2] = locus YBR229C, strain ROT2, hits give low values
[3] = locus YCL029C, strain bik1, hits give low values
[4] = locus YDL035C, strain GPR1, hits give low values
[5] = locus YDL074C, strain BRE1, hits give low values
[6] = locus YDL101C, strain DUN1, hits give low values
[7] = locus YDL185W, strain tfp1, hits give low values
[8] = locus YDL192W, strain arf1, hits give low values
[9] = locus YDR101C, strain arx1, hits give low values
[10] = locus YDR162C, strain NBP2, hits give low values
[11] = locus YDR318W, strain mcm21, hits give low values
[12] = locus YDR388W, hits give low values
[13] = locus YDR502C, strain sam2, hits give low values
[14] = locus YER110C, hits give low values
[15] = locus YER155C, strain BEM2, hits give low values
[16] = locus YER167W, strain BCK2, hits give low values
[17] = locus YGL078C, strain dbp3, hits give low values
[18] = locus YGL086W, strain mad1, hits give low values
[19] = locus YGL248W, strain PDE1, hits give low values
[20] = locus YGR078C, strain PAC10, hits give low values
[21] = locus YGR135W, strain pre9, hits give low values
[22] = locus YGR252W, strain gcn5, hits give low values
[23] = locus YHR079C, strain IRE1 (second series), hits give low values
[24] = locus YHR094C, strain hxt1, hits give low values
[25] = locus YHR129C, strain ARP1, hits give low values
[26] = locus YHR200W, strain rpn10, hits give low values
[27] = locus YIL066C, strain RNR3, hits give low values
[28] = locus YIL073C, strain SPO22, hits give low values
[29] = locus YIL125W, strain kgd1, hits give low values
[30] = locus YIR030C, strain dcg1, hits give low values
[31] = locus YJL095W, strain BCK1, hits give low values
[32] = locus YJL134W, strain LCB3, hits give low values
[33] = locus YJL168C, strain set2, hits give low values
[34] = locus YJL187C, strain SWE1 (second series), hits give low values
[35] = locus YKL009W, strain mrt4, hits give low values
[36] = locus YKL068W, hits give low values
[37] = locus YKL085W, strain MDH1 (second series), hits give low values
[38] = locus YKL085W, strain MDH1, hits give low values
[39] = locus YKR001C, strain vps1, hits give low values
[40] = locus YLR039C, strain RIC1, hits give low values
[41] = locus YLR058C, strain SHM2, hits give low values
[42] = locus YLR102C, strain apc9, hits give low values
[43] = locus YLR268W, strain sec22, hits give low values
[44] = locus YLR371W, strain rom2, hits give low values
[45] = locus YLR418C, strain cdc73, hits give low values
[46] = locus YML016C, strain PPZ1, hits give low values
[47] = locus YML032C, strain rad52, hits give low values
[48] = locus YML124C, strain tub3, hits give low values
[49] = locus YMR078C, strain ctf18, hits give low values
[50] = locus YMR223W, strain ubp8, hits give low values
[51] = locus YMR307W, strain GAS1, hits give low values
[52] = locus YNL067W, strain RPL9B, hits give low values
[53] = locus YNL153C, strain GIM3, hits give low values
[54] = locus YNL233W, strain BNI4, hits give low values
[55] = locus YNL250W, strain rad50, hits give low values
[56] = locus YNL271C, strain bni1, hits give low values
[57] = locus YNL298W, strain CLA4, hits give low values
[58] = locus YNL307C, strain MCK1, hits give low values
[59] = locus YNL322C, strain KRE1, hits give low values
[60] = locus YNR052C, strain pop2, hits give low values
[61] = locus YOL147C, strain pex11, hits give low values
[62] = locus YOR061W, strain CKA2, hits give low values
[63] = locus YOR069W, strain VPS5, hits give low values
[64] = locus YOR136W, strain idh2, hits give low values
[65] = locus YOR144C, strain elg1, hits give low values
[66] = locus YOR184W, strain ser1, hits give low values
[67] = locus YOR316C, strain cot1, hits give low values
[68] = locus YPR119W, strain clb2, hits give low values
[69] = locus YPR141C, strain kar3, hits give low values
[70] = locus YPR163C, strain tif3, hits give low values
[71] = locus YPR167C, strain met16, hits give low values
[72] = strain wtn01, hits give low values

SMILES: Cc1cc(=O)c2c(O)c3c(cc2o1)OC(C)(C)CC3
- normalized growth (locus YAL013W, strain DEP1, hits give low values): 1.01
- normalized growth [1]: 1.07
- normalized growth [2]: 1
- normalized growth [3]: 0.967
- normalized growth [4]: 1.02
- normalized growth [5]: 1.03
- normalized growth [6]: 0.989
- normalized growth (locus YDL134C, strain PPH21, hits give low values): 0.981
- normalized growth [7]: 0.938
- normalized growth [8]: 0.965
- normalized growth [9]: 0.975
- normalized growth [10]: 1.01
- normalized growth [11]: 0.954
- normalized growth [12]: 0.966
- normalized growth [13]: 0.971
- normalized growth (locus YEL061C, strain CIN8, hits give low values): 1
- normalized growth [14]: 0.967
- normalized growth [15]: 0.995
- normalized growth [16]: 0.998
- normalized growth [17]: 0.951
- normalized growth [18]: 0.983
- normalized growth [19]: 1
- normalized growth [20]: 0.998
- normalized growth [21]: 0.923
- normalized growth [22]: 0.931
- normalized growth (locus YHR030C, strain SLT2, hits give low values): 0.992
- normalized growth [23]: 0.962
- normalized growth [24]: 0.975
- normalized growth [25]: 0.993
- normalized growth [26]: 0.968
- normalized growth [27]: 1.01
- normalized growth [28]: 0.899
- normalized growth [29]: 0.978
- normalized growth [30]: 0.949
- normalized growth [31]: 0.972
- normalized growth [32]: 1
- normalized growth [33]: 0.969
- normalized growth [34]: 0.973
- normalized growth [35]: 0.992
- normalized growth [36]: 0.976
- normalized growth [37]: 1
- normalized growth [38]: 1
- normalized growth (locus YKL190W, strain CNB1, hits give low values): 1
- normalized growth [39]: 0.96
- normalized growth [40]: 1.01
- normalized growth [41]: 0.994
- normalized growth [42]: 0.975
- normalized growth [43]: 0.989
- normalized growth (locus YLR330W, strain CHS5, hits give low values): 0.988
- normalized growth (locus YLR342W, strain FKS1 (second series), hits give low values): 1.08
- normalized growth [44]: 0.95
- normalized growth [45]: 0.972
- normalized growth [46]: 1.01
- normalized growth [47]: 0.963
- normalized growth [48]: 0.971
- normalized growth [49]: 0.951
- normalized growth [50]: 0.959
- normalized growth (locus YMR263W, strain SAP30, hits give low values): 0.973
- normalized growth [51]: 1.21
- normalized growth [52]: 0.97
- normalized growth (locus YNL128W, strain TEP1, hits give low values): 1
- normalized growth [53]: 0.973
- normalized growth [54]: 1.02
- normalized growth [55]: 0.967
- normalized growth [56]: 0.965
- normalized growth [57]: 0.961
- normalized growth [58]: 0.982
- normalized growth [59]: 0.995
- normalized growth [60]: 0.949
- normalized growth (locus YOL012C, strain htz1): 0.959
- normalized growth [61]: 0.967
- normalized growth [62]: 1
- normalized growth [63]: 0.997
- normalized growth [64]: 0.997
- normalized growth [65]: 0.973
- normalized growth [66]: 1
- normalized growth [67]: 0.964
- normalized growth (locus YPL055C, strain LGE1, hits give low values): 1.05
- normalized growth [68]: 0.956
- normalized growth [69]: 0.946
- normalized growth [70]: 0.98
- normalized growth [71]: 0.949
- normalized growth [72]: 1

SMILES: Cc1cc(=O)c2c(O)c3c(cc2o1)OCC(C)CC3 (configuration not stated)
- normalized growth [1]: 0.993
- normalized growth [2]: 0.981
- normalized growth [3]: 0.912
- normalized growth [4]: 0.954
- normalized growth [5]: 0.818
- normalized growth [6]: 0.898
- normalized growth [7]: 0.915
- normalized growth [8]: 0.848 (active)
- normalized growth [9]: 0.896 (active)
- normalized growth [10]: 0.885
- normalized growth [11]: 0.858 (active)
- normalized growth [12]: 0.909 (active)
- normalized growth [13]: 0.858 (active)
- normalized growth [14]: 0.893 (active)
- normalized growth [15]: 0.849 (active)
- normalized growth [16]: 0.961
- normalized growth [17]: 0.936
- normalized growth [18]: 0.846 (active)
- normalized growth [19]: 0.881 (active)
- normalized growth [20]: 0.8 (active)
- normalized growth [21]: 0.806 (active)
- normalized growth [22]: 0.689 (active)
- normalized growth [23]: 0.925 (active)
- normalized growth [24]: 0.926
- normalized growth [25]: 0.926
- normalized growth [26]: 0.868 (active)
- normalized growth [27]: 0.941
- normalized growth [28]: 0.796
- normalized growth [29]: 0.924 (active)
- normalized growth [30]: 0.912 (active)
- normalized growth [31]: 0.815
- normalized growth [32]: 0.969
- normalized growth [33]: 0.914 (active)
- normalized growth [34]: 0.908
- normalized growth (locus YJR043C, strain POL32, hits give low values): 0.966
- normalized growth [35]: 0.897
- normalized growth [36]: 0.921 (active)
- normalized growth [37]: 0.942
- normalized growth [38]: 0.942
- normalized growth [39]: 0.797 (active)
- normalized growth [40]: 0.673 (active)
- normalized growth [41]: 0.926
- normalized growth [42]: 0.928
- normalized growth [43]: 0.914
- normalized growth [44]: 0.821 (active)
- normalized growth [45]: 0.591 (active)
- normalized growth [46]: 0.976
- normalized growth [47]: 0.881 (active)
- normalized growth [48]: 0.91 (active)
- normalized growth [49]: 0.899 (active)
- normalized growth [50]: 0.879 (active)
- normalized growth [51]: 0.588 (active)
- normalized growth [52]: 0.919
- normalized growth [53]: 0.704 (active)
- normalized growth [54]: 0.826 (active)
- normalized growth [55]: 0.902
- normalized growth [56]: 0.922
- normalized growth [57]: 0.929
- normalized growth [58]: 0.719 (active)
- normalized growth [59]: 0.923 (active)
- normalized growth [60]: 0.932
- normalized growth (locus YOL012C, strain htz1): 1.02
- normalized growth [61]: 0.887 (active)
- normalized growth [62]: 0.98
- normalized growth [63]: 0.96
- normalized growth [64]: 0.915 (active)
- normalized growth [65]: 0.91 (active)
- normalized growth [66]: 0.725 (active)
- normalized growth [67]: 0.918 (active)
- normalized growth [68]: 0.914 (active)
- normalized growth [69]: 0.918
- normalized growth [70]: 0.855 (active)
- normalized growth [71]: 0.868 (active)
- normalized growth [72]: 0.897 (active)
